The target of this test is T1, ETS1 (UniProt P14921).
T1 sequence: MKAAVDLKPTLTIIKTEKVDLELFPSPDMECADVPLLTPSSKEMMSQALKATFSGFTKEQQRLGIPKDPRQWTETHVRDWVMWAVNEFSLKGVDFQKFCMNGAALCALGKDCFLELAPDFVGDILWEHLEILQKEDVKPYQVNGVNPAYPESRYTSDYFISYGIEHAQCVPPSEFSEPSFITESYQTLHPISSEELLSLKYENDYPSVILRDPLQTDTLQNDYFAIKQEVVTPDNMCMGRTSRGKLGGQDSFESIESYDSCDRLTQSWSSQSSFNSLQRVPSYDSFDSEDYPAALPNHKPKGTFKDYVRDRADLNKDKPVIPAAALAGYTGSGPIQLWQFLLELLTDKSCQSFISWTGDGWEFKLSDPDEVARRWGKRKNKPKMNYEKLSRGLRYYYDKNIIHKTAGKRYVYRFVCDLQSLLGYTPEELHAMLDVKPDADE
Briefly: ETS1 binding intensity (PBM fluorescence), ETS1 alone (arbitrary fluorescence units); higher = stronger binding. Particulars: ETS1 concentration 1 nM; RUNX1 concentration 0 nM. How it is done: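 Cooperative genomic-context PBM: 36-bp genomic probes with neighbouring ETS1 and RUNX1 sites, double-stranded on Agilent 4x180k arrays. Full-length recombinant human ETS1 (1 nM) was incubated alone or with RUNX1 (25 nM) and detected with anti-ETS1 antibody plus Alexa488 secondary. Value is the median fluorescence intensity over 4 replicate spots; the ETS1+RUNX1 data were normalised to the ETS1-only data using probes without RUNX1 sites. The 36-bp variable region sits on the array probe with constant linker/primer flanks that are not printed.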
As to TGCCTCTTCCTGTGGCTGGGCTGTATCTGACCACAC, the ETS1 binding intensity came out at 503.

In turn, TGCACCCGCCACTTCCGCATCGAACCGCCGCTTCAA came in with an ETS1 binding intensity of 1100.

On to GAGCCTGTTGCTTCCGGTTCAGAGCCCACATGCTGG, for which the ETS1 binding intensity stood at 3070.

Turning to TGATTAAAAACAGGATGTGGGTGAATAGTCATGCAT, the ETS1 binding intensity amounted to 4810.

On to CGGTTCCGGCGCCTGAAGTTTTAGCTGCGGTGGCGG, for which the ETS1 binding intensity is 347.

The sequence CGGCACCCTCCTTCCTCCCTGCCAACCGCCTCCACC registered an ETS1 binding intensity of 556.

In turn, CAGCTGCCTCCAGGAAGCGGTAAGTGACTCTGGTGG returned an ETS1 binding intensity of 1150.

CTGTGGCCTAGAAGCTTCCTGCCGCAGCTCTGAGGA registered an ETS1 binding intensity of 534.

In turn, GGGCTTCCGGCTGAACCCATGGCTGCGGGCTGTGCT came in with an ETS1 binding intensity of 445.

GGCTCGGCAAACATCCGGCTCCGCGGTGGAACGGGA yielded an ETS1 binding intensity of 1430.

Sequence TTCATCTACTTCCCGCCACACCCACAGAGAAGCCCA showed an ETS1 binding intensity of 469.

With ACCAGAACAGGAAATGTTAGTGGTTGAGTTAACGGT, the ETS1 binding intensity came out at 3760.

On to TTTTATCCTTCCTTTTTTGTTCTTTGTGGTGGAGGT, for which the ETS1 binding intensity was found to be 465.

The sequence GTTCAGCAGGAAGTGGATGTGGATGTGTGGTTGCCA showed an ETS1 binding intensity of 3230.

Turning to GGTGCCAAGGGCAGAGGATGTGGTGAGGTGTGGAGG, the ETS1 binding intensity amounted to 999.

GGACGCCGCCGGAAGCGCGACCCGCACTCCCGGTAG displayed an ETS1 binding intensity of 3650.

Sequence CGACTTCCGTCCCTGGGTGGGATCGAACCACCAACC registered an ETS1 binding intensity of 532.

With TGAGGCTCAGAGGAAGTGACTGGCCCGCAGGGTCAC, the ETS1 binding intensity came out at 1050.

GTGAGAGGAAGTGGGCGCTGGTTTAATGTGGTCAGC: the ETS1 binding intensity was 1010.

Sequence ACCCCAGGTACCGGAAGACCACAATTCCCAGGAGTC returned an ETS1 binding intensity of 2220.

Turning to AGCTTGCTTCCTGTCCCCAAAACCCACAGCACACGG, the ETS1 binding intensity stood at 688.

In turn, GCATTTACGGGCAGGAAATGAAACCACAGAGTACAA registered an ETS1 binding intensity of 5420.

Take TGCCACCTGCTTCCTGCCTGTGTAGCCACAAGGGAC: the ETS1 binding intensity turned out to be 783.

Turning to CCGCTTCCTTAGAGGTTAAGTGGTGGTGGTTCAGTT, the ETS1 binding intensity worked out at 473.

Sequence ATCAGAGCGGAAATCTCAGTCTTGTGTGGGGACCTG gave an ETS1 binding intensity of 1960.

Take ATGCCAAGGGACTTCCCTCCACAACCGCCCCCAGCT: the ETS1 binding intensity was 642.

With CATGGTTGTTATTTCCTCACCACAATATGTGACATT, the ETS1 binding intensity came to 386.

Consider AACAGACAGGATGTGGCCTCTGCCAAAACCACCATC, for which the ETS1 binding intensity was 3250.

CCCCTCGCCCTTCCGCATTGCGGGTTACTTCGGTTG yielded an ETS1 binding intensity of 521.

Regarding CCCAGGGCAGGAAGGGCCAAACCGCTACTGCCACTG, the ETS1 binding intensity was determined as 882.

TTATTTCCGGTGTTGATCTTTTTAGTGGTACCAGGC yielded an ETS1 binding intensity of 3400.

For TGCAATTGGCAGACAGGAAACCGCGGCGTTTTCTGG, the ETS1 binding intensity amounted to 5340.

In turn, CCTCCTCTTCCTCCCCACTCTGCACATGCGGCTGGG gave an ETS1 binding intensity of 520.

CTTTGTTGAAAAGGATGTGGTCATCTGATCTTGCTG: the ETS1 binding intensity worked out at 1070.

For the sequence CAAGCCAACATCCTGACAGTTTAGAAACCACAGGAG, the ETS1 binding intensity is 464.

In turn, GCGCACGCGCGTTGTTTCCGCGGTAGTCAGGGCAGT had an ETS1 binding intensity of 477.

As for TCTGATGTGCCTTCTTCCTGACCACAGCAACTACTA, the ETS1 binding intensity was 392.

In turn, CTCCACCGGATGCAGCAATGAAGGCCGCAGGAATGG gave an ETS1 binding intensity of 3160.

In the case of TGCCGGGCCCCGGATGTCACCGCAGCCGCCATCTTA, the ETS1 binding intensity was found to be 2460.

In the case of GAGCCCAACCGGCATCCGTCGCGGTTGGACGTGGGC, the ETS1 binding intensity is 343.

The record behind these values is the supplement of paper PMC10681739.
